Most compounds without a hit are left out; they make up all but 11% or so of the library.
HPGD block: blocks human HPGD enzyme activity. 150,000 tested, 4.3% active. P15428. Potency, µM, hits mostly inhibitors. purified HPGD, NADH fluorescence kinetic, PGE2 substrate. AID 894
Target sequence (P15428 whole entry, looked up): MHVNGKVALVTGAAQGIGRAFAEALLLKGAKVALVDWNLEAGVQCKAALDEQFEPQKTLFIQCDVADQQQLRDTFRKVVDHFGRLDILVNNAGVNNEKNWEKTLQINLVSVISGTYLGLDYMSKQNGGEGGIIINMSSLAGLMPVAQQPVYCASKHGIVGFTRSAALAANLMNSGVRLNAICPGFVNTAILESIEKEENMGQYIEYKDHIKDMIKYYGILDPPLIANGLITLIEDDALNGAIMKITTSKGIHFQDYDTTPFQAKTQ
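NADH formation kinetics: reaction with 30 uM PGE2 and 1 mM NAD+ (final), 20 nM enzyme, Tris-HCl pH 8 with Tween 20, after 15 min compound preincubation at room temperature. Fluorescence change, last versus first of five reads.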
ALDH1A1 inh: blocks purified human ALDH1A1 activity; P00352; Purified ALDH1A1, NADH fluorescence, propionaldehyde substrate; Potency, µM (doses to about 75.3 µM), hits mostly inhibitors; 220,000 tested, 7.3% active
PNC assembly inh: inhibitors of perinucleolar compartment assembly | PC3M PTB-GFP, PNC prevalence imaging, 16 h; stronger effect = lower value | activity change (PNC), negative = inhibition, % at 10 µM | 140,000 tested, 3.1% active;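 active = readout at or below -70, meaning at least 70% loss of cells showing the perinucleolar compartment, a nuclear body marking cancer cells; inconclusive = readout between -30 and a set limit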
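PC3M cells stably expressing PTB-GFP, 750–1000 cells/well, treated 16 h at 37 °C with compound (23 nl of library stock), in duplicate. After paraformaldehyde fixation and Hoechst stain, imaged at 20x; PNC prevalence scored by image analysis.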
Each line names hits and unclear results; the compound was inactive in the other large screens. Unless noted, calls follow the shape of the dose curve; as a rule, active = well fitted inhibition curve with a large enough effect (not every such curve was filed as active); inconclusive = small, poorly fitted or top-dose-only effect, or another doubt; inactive = no such curve, though single readings can be large or run the other way.

Cc1c(NC(=O)/C=C/c2ccc(S(=O)(=O)N3CCOCC3)cc2)c(=O)n(-c2ccccc2)n1C	none (no result: HPGD block, PNC assembly inh)
COc1ccc(NC(=O)CSc2c3c(nc4ccccc24)CCC3)c(OC)c1	none
O=C(C1=C[C@H](c2ccccc2)C[C@H](OCc2ccc(CO)cc2)O1)N1CCCCCCC1	none (no result: HPGD block, PNC assembly inh)
COCCCn1c(-c2ccc(S(=O)(=O)N3CCOCC3)cc2)csc1=Nc1ccccc1	HPGD block inconclusive, ALDH1A1 inh 14.1µM
Cc1ccc(S(=O)(=O)N(C)C)cc1NC(=O)[C@H](Cc1ccccc1)N1C(=O)c2ccccc2C1=O	none
CCOC(=O)C1(Cc2ccccc2C)CCCN(Cc2ccc(NC(C)=O)cc2)C1 (stereo not given)	none (no result: HPGD block, PNC assembly inh)
CCOc1cccc(-c2nnc3sc(-c4cccs4)nn23)c1	PNC assembly inh -126.9
Cc1cc(C)nc(NS(=O)(=O)c2ccc(Br)s2)c1	HPGD block inconclusive, ALDH1A1 inh 25µM, PNC assembly inh inconclusive
COC(=O)C1=C(C(=O)OC)[C@@H]2Nc3ccccc3[C@@]23C[C@@H](C(=O)OC)N(S(=O)(=O)c2ccc4c(c2)OCCN4C)C3=N1	none (no result: PNC assembly inh)
Cc1cccc(CCNC(=O)C2CCC(CNc3c(N4CCCC4)c(=O)c3=O)CC2)c1 (stereo not given)	HPGD block 13µM, ALDH1A1 inh inconclusive, PNC assembly inh inconclusive
COC(=O)c1ccc(C(NC(=O)OCc2ccccc2)/C(F)=C/[C@@H](C)C(=O)NCCc2c[nH]c3ccc(OC)cc23)cc1 (stereo not given in full)	ALDH1A1 inh inconclusive (no result: PNC assembly inh)
NS(=O)(=O)c1cccc(-n2cnnn2)c1	none (no result: HPGD block, PNC assembly inh)
CC(C)NS(=O)(=O)c1ccc(NC(=S)NC(=O)c2cccc([N+](=O)[O-])c2)cc1	HPGD block inconclusive, ALDH1A1 inh 8.9µM
O=C(NC(NCc1cccnc1)C(Cl)(Cl)Cl)c1cccc2ccccc12 (stereo not given)	none
Cc1ccc(SCCNC(=O)/C=C/c2ccc(Cl)cc2)cc1	none
CCOc1cc(/C=N/n2cnnc2)ccc1OC(=O)c1cccc([N+](=O)[O-])c1	none
O=[N+]([O-])c1ccc(N2CCCCC2)nc1N1CCCCC1	ALDH1A1 inh 0.32µM (no result: HPGD block, PNC assembly inh)
CCc1nnc(NC(=O)c2cc(S(=O)(=O)N3CCOCC3)ccc2N2CCCCC2)s1	none (no result: HPGD block, PNC assembly inh)
C/C(=N\Nc1nc(N2CCCCC2)nc(N2CCOCC2)n1)c1ccccc1O	none (no result: HPGD block, PNC assembly inh)
CCOc1ccccc1C(=O)NC1CC2CCCC(C1)N2C1CC1 (stereo not given)	none
COC(=O)c1ccc(NC(=O)CSc2nnc(-c3ccncc3)n2N)cc1	ALDH1A1 inh 25.1µM
COc1ccc(CCNC(=O)CN2CCN(c3cccc(Cl)c3)CC2)cc1OC	PNC assembly inh -91
C=CCn1c(SCC(=O)N2CCN(c3ccc(F)cc3)CC2)nnc1-c1ccco1	none
Cc1nc2cc(NC(=O)Nc3ccccc3Cl)ccc2n1C	none (no result: HPGD block, PNC assembly inh)
Cc1ccc(OC(=O)Nc2ccccc2)cc1	none (no result: HPGD block, PNC assembly inh)
OCC(O)C(O)C(O)C(O)c1nc2ccccc2[nH]1 (stereo not given)	none (no result: HPGD block, PNC assembly inh)
Cc1c(Cl)c(S(N)(=O)=O)cc(S(N)(=O)=O)c1NC(=O)c1ccc(Cl)cc1	none (no result: PNC assembly inh)
CCC(C)NC(=O)CO/N=C/c1ccc(C(=O)OC)cc1 (stereo not given)	none
CN(C)S(=O)(=O)c1cccc(-c2nnc(SCc3cc(Cl)cc4c3OCOC4)n2N)c1	HPGD block 7.1µM, ALDH1A1 inh 25µM
Cc1nc2c(C)cccc2cc1C(=O)N/N=C/c1ccc(C(=O)O)cc1	none (no result: HPGD block, PNC assembly inh)
C[C@]12CC[C@H]3c4ccc(O)cc4CC[C@@H]3[C@H]1CC[C@@H]2OC(=O)CCc1ccccc1	none (no result: PNC assembly inh)
CN(C)c1ccc(C(=O)OCC(=O)NCCC2=CCCCC2)cc1	ALDH1A1 inh 35.5µM (no result: HPGD block, PNC assembly inh)
COCCN(C(=O)CNC(=O)c1ccco1)C(C(=O)NC1CCCC1)c1cccs1 (stereo not given)	PNC assembly inh -100
Oc1ccccc1	none (no result: PNC assembly inh)
Cc1csc(NC(=O)c2cc3c(s2)CCC3)n1	HPGD block 7.9µM, ALDH1A1 inh inconclusive
O=C(CSc1c2c(nc3cc(Cl)ccc13)CCCC2)NCCN1CCOCC1	none (no result: HPGD block, PNC assembly inh)
Oc1oc(-c2ccco2)nc1C=Nc1cccc(Cl)c1	PNC assembly inh inconclusive
c1cncc(-c2nc3c(ccc4ccccc43)[nH]2)c1	HPGD block inconclusive, ALDH1A1 inh inconclusive
Cc1ccc(OC(=O)CCC(=O)NC(C)c2ccccc2)cc1 (stereo not given)	ALDH1A1 inh inconclusive
CC(C)c1ccc2c(c1)C(c1ccc(N3CCOCC3)cc1)=NNC(c1cccs1)=N2	none
CN(c1ccccc1)S(=O)(=O)c1ccc(NC(=O)c2ccccc2)cc1	none
O=C(NCC1CCCO1)C1CCCN1C(=O)Nc1ccc(Cl)cc1 (stereo not given)	none (no result: HPGD block, PNC assembly inh)
Cc1cc(Cl)ccc1OC(C)C(=O)Nc1ccccc1N1CCOCC1 (stereo not given)	PNC assembly inh -104.1
COc1cccc(C2c3[nH]c4ccccc4c3CCN2Cc2cccn2-c2ncccn2)c1 (stereo not given)	none (no result: HPGD block, PNC assembly inh)
COc1cc(C(=O)N/N=C/C2CC=CCC2)cc(OC)c1OC (stereo not given)	ALDH1A1 inh 11.2µM
CC(NC(=O)c1cc2c(s1)CCCC2)C(C)(C)C (stereo not given)	HPGD block 14µM
O=C(O)CCc1nc2ccccc2[nH]1	none (no result: PNC assembly inh)
COc1cc(/C=N/NC(=O)c2cccnc2)ccc1OS(=O)(=O)c1cc(C)ccc1C	PNC assembly inh inconclusive
CCN1CCN(Cc2nc3c(c(=O)n(C)c(=O)n3C)n2CCCc2ccccc2)CC1	ALDH1A1 inh 13µM
Cc1nn(CCCC(=O)Nc2c(F)cc(F)cc2Br)c(C)c1[N+](=O)[O-]	none (no result: HPGD block, PNC assembly inh)
O=C(CN1CCCCCC1=O)N1CCN(S(=O)(=O)c2cccs2)CC1	none (no result: HPGD block, PNC assembly inh)
COc1ccccc1-c1nc(COc2ccc(Cl)cc2Cl)no1	none (no result: HPGD block, PNC assembly inh)
Cc1cc(C(=O)CSc2nnc(N)s2)c(C)n1Cc1ccco1	none (no result: HPGD block, PNC assembly inh)
Cc1ccc(NS(=O)(=O)c2ccc(OCC(=O)Nc3cccc([N+](=O)[O-])c3)c(C)c2)cc1	none
CCCCCCCCCCOCCC(=O)O	none (no result: PNC assembly inh)
COC(=O)[C@H](COC(C)(C)C)NC(=O)O[C@@H]1C(=O)c2ccc(OC)cc2O[C@H]1c1cccc(C(F)(F)F)c1	none (no result: PNC assembly inh)
O=C(O)CC1S/C(=N/N=C/c2ccc(-c3ccccc3[N+](=O)[O-])o2)NC1=O (stereo not given)	HPGD block 16µM, ALDH1A1 inh 8.9µM
COCCNC(=S)Nc1ccccc1[N+](=O)[O-]	none (no result: HPGD block, PNC assembly inh)
CCNC(=S)N/N=C/c1sc(N2CCCCC2)nc1-c1cccs1	none
CCOC(=O)c1ccc2c(c1)[nH]c(=S)n2CC	ALDH1A1 inh 25µM (no result: HPGD block, PNC assembly inh)
C[C@H](NC[C@H](O)CP(=O)(O)Cc1ccccc1)c1ccc(Cl)c(Cl)c1	none (no result: PNC assembly inh)
Oc1cc(O)c2c(c1)O[C@@H](c1ccc(O)c(O)c1)[C@H](O[C@@]1(c3cc(O)c(O)c(O)c3)Oc3cc(O)cc(O)c3[C@H](O)[C@@H]1O)C2	none (no result: PNC assembly inh)
CCc1nc(SCC(=O)N2CCCC2)c2ccccc2n1	none
O=C1C2C3C=CC(C4CC34)C2C(=O)N1/N=C/c1ccc(-c2cccc([N+](=O)[O-])c2)o1 (stereo not given)	HPGD block 12.6µM, ALDH1A1 inh 14.1µM
CC(C)CSc1n[nH]c(N)n1	none (no result: HPGD block, PNC assembly inh)
CC1(C)OC2CC3C4CCC5=CC(=O)C=C[C@@]5(C)[C@]4(F)C(O)C[C@@]3(C)[C@]2(C(=O)CO)O1 (stereo not given in full)	none (no result: PNC assembly inh)
COCCN(C(=O)Cn1nnc2ccccc21)C(C(=O)NC1CCCC1)c1ccc(OC)cc1OC (stereo not given)	PNC assembly inh -88
C[C@@H]1O[C@H]2C3=C(C(=O)[C@H]4O[C@@H]4[C@H]3O)[C@@H]1[C@@H]1[C@@H](C)OC=C3[C@H](O)[C@H]4O[C@@H]4/C(=N\OCc4ccccc4)[C@]312	none (no result: HPGD block, PNC assembly inh)
